Compound activity: PubChem, National Center for Advancing Translational Sciences (NCATS)
VDR inh – inhibitors of human vitamin D receptor | P11473 | VDR-SRC2-3 peptide fluorescence polarization, 2 h | Potency, µM, actives largely listed as inhibitors | hit rate 0.93% among 400,000
Target sequence (P11473 whole entry, looked up): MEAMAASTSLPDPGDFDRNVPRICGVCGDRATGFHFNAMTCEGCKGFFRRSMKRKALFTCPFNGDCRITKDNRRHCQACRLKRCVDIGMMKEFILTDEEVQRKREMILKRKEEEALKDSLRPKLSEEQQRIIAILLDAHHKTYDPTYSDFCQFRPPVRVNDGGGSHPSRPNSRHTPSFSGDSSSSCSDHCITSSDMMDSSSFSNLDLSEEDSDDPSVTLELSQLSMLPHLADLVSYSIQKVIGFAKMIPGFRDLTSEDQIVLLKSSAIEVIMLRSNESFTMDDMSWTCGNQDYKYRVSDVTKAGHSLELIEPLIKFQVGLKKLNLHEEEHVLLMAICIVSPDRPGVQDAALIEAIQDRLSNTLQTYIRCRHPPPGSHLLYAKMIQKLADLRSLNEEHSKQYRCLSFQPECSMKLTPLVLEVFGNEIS
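Fluorescence polarization assay measuring small-molecule disruption of VDR binding to the coregulator peptide SRC2-3. Compounds were pin-transferred (23 nl) into the reagent mix and incubated 2 h at room temperature before reading.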
PI5P4Ka inh – blocks human PI5P4K alpha kinase activity; P48426; PI5P4Kalpha enzyme, ADP-Glo luminescence, 60 min; hits give low values; max response, %; hit rate 1.2% among 330,000; active = max response of -50% or lower; inconclusive = between -30% and -50%; inactive = -30% or higher; also: value at the top dose of about 77 µM
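Luminescence from ADP-Glo served as readout of PI5P4Kalpha activity in a qHTS format. Reaction: enzyme, substrate, compound, ATP at 5 microM final, 60 min at RT.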
PLK1 PBD block – blocks phosphopeptide binding to human PLK1 polo-box domain | P53350 | hit rate 2.8% among 360,000 | AID 720504 | Plk1 PBD binding of FITC phosphopeptide, fluorescence polarization | Potency, µM, hits mostly inhibitors; also: series mostly up to about 57 µM; nearly all actives have a fitted effect of over 65% in size
TCR activator – activates T cell receptor signaling; primary human leukocytes, anti-CD3, IL-2 HTRF, 48 h; Potency, µM (titrated, usually from 9.22 µM), hits mostly activators; 330,000 tested, under 10 active
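1) Mix primary human leukocytes, a-CD3 beads and compound. 2) Incubate 48 hr. 3) Add HTRF IL-2 reagents (a-IL-2-K, a-IL-2-d2).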
FEN1 inh – human FEN1 inhibition; P39748; Recombinant FEN1 flap cleavage, fluorescence, 15 min; Potency, µM (titrated, usually from 114 µM), actives largely listed as inhibitors; hit rate 0.35% among 390,000; AID 588795; also: nearly all actives have a fitted effect of over 65% in size
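Enzyme 10 nM, 15 min RT preincubation with compound; start with substrate 50 nM final; reads at 0 and 15 min; qHTS titration, four-parameter Hill fit.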
WRN inhibitor – WRN helicase (human) inhibition; WRN helicase unwinding, fluorescent forked duplex, kinetic; Potency, µM (doses to about 114 µM), most hits filed as inhibitors; hit rate 0.46% among 360,000; AID 651768; also: nearly all actives have a fitted effect of over 55% in size
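Kinetic fluorescence helicase assay: unwinding of a quenched forked DNA duplex (100 nM final) with 2 mM ATP final raises red fluorescence (525/598 nm). Compounds sat 15 min at room temperature with 20 nM WRN beforehand.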
A number is an active result; - = inactive; ? = inconclusive; . = no result given. The list is not random: actives were taken first. Their share in the collection is about 3.7%. Unless noted, calls follow the shape of the dose curve; as a rule, active = well fitted curve in the direction sought with a large enough effect; inconclusive = small, poorly fitted or top-dose-only effect, or another doubt; inactive = no such curve, though single readings can be large; an effect the other way counts as inactive or inconclusive.

SMILES	VDR inh	PI5P4Ka inh	PLK1 PBD block	TCR activator	FEN1 inh	WRN inhibitor
COc1ccc(-c2nc3cc(C(C)C)ccc3o2)cc1NC(=O)c1ccccc1[N+](=O)[O-]	-	.	.	.	-	.
CCOc1ccc(/C=C2/C(=N)N3OC(C)=CC3=NC2=O)cc1OC	?	-	21µM	-	-	-
O=C(Nc1nnc(S(=O)(=O)N2CCc3ccccc32)s1)c1cccc(Cl)c1	-	.	.	.	-	.
CCNC(=O)C1CC(=O)N(c2ccc(Br)cc2)C1 (configuration not stated)	-	-	23.8µM	-	-	-
CCOc1cc(-c2ccc(OC(=O)c3ccc(C)cc3)c(OC)c2)cc(=O)c2c(C)oc(C)c12	-	.	.	.	-	.
O=C(CSc1nc2sc3c(c2c(=O)n1-c1ccccc1)CCCC3)N/N=C/c1ccccc1C(=O)O	-	-	-	-	50µM	-
COc1ccccc1NC(=O)CCc1nc2ccccc2s1	?	-	21.2µM	-	-	-
CCOC(=O)C1CCN(CCC(=O)Nc2ccccc2Cl)CC1	-	-	24µM	-	-	-
COCCn1c(SCCCc2ccccc2)nc2c1c(=O)[nH]c(=O)n2C	-	-	?	-	-	-
COc1cccc(NC(=O)c2ccccc2-c2ccccc2C(=O)O)c1	-	-	-	-	-	-
CCOc1ccc(S(=O)(=O)Nc2cccc(-c3ccc(OCC)nn3)c2)cc1	-	.	.	.	-	.
Cc1ccc(OCCNC(=O)CNC(=O)Cc2cccc3ccccc23)cc1	-	.	.	.	-	.
CC(C)(C)N1C(=O)Cc2c1nc(N)c1c(N)nc(N3CCCCC3CO)c(C#N)c21 (configuration not stated)	?	-58.2	-	-	-	?
COC(=O)c1c(OC)cc2c(c1C)Oc1c(Cl)c(O)c(Cl)c(C)c1C(=O)O2	40µM	.	.	.	.	.
O=S(=O)(c1ccc2ccccc2c1)n1nc(-c2ccco2)nc1NCc1ccc(F)cc1	-	.	.	.	-	.
COc1ccc(CCNC(=O)CCNC(=O)N2CC(=O)Nc3ccccc32)cc1	-	-	21µM	-	-	-
CC(=O)c1ccc(N2C(=O)C3C(C2=O)C(C(=O)c2ccc(Cl)cc2)N2CCCC32)cc1 (configuration not stated)	-	-54	11µM	-	-	-
Cc1ccc(-n2c(=O)c3c4c(sc3n(CC(=O)Nc3ccccc3C)c2=O)CCCCC4)cc1C	-	.	.	.	-	.
CCC1CCCCN1CCCNC(=O)c1ccc2c(c1)sc1nc(-c3ccc(F)cc3)cn12 (configuration not stated)	-	.	.	.	-	.
O=C(NC1CCCCC1)C(c1ccncc1)n1c(=O)c(-c2ccccc2)nc2ccccc21 (configuration not stated)	.	-	-	.	.	-
COc1ccc(C(CC(=O)NCc2ccc(Cl)cc2)N2Cc3ccccc3C2=O)cc1OC (configuration not stated)	-	.	.	.	-	.
COc1ccc2ccccc2c1C(O)c1nccn1C (configuration not stated)	-	.	24µM	-	?	-
COc1ccc(C=C2SC(=S)NC2=O)c(OC)c1OC	-	-63.5	-	-	-	?
CCNC(=O)Nc1ccc2c(c1)c(=O)n(C)n2CC=C(C)C	.	-	-	.	.	-
CC[C@H](C)[C@H](NC(=O)[C@H](CCC(=O)O)NC(=O)[C@H](CO)NC(=O)[C@@H](NC(=O)[C@@H](N)CO)C(C)C)C(=O)N[C@@H](CCC(N)=O)C(=O)N[C@@H](CC(C)C)C(=O)N[C@@H](CCSC)C(=O)N[C@@H](Cc1cnc[nH]1)C(=O)N[C@@H](CC(N)=O)C(=O)N[C@@H](CC(C)C)C(=O)NCC(=O)N[C@@H](CCCCN)C(=O)N[C@@H](Cc1cnc[nH]1)C(=O)N[C@@H](CC(C)C)C(=O)N[C@@H](CC(N)=O)C(=O)N[C@@H](CO)C(=O)N[C@@H](CCSC)C(=O)N[C@@H](CCC(=O)O)C(=O)N[C@@H](CCCNC(=N)N)C(=O)N[C@H](C(=O)N[C@@H](CCC(=O)O)C(=O)N[C@@H](Cc1c[nH]c2ccccc12)C(=O)N[C@@H](CC(C)C)C(=O)N[C@@H](CCCNC(=N)N)C(=O)N[C@@H](CCCCN)C(=O)N[C@@H](CCCCN)C(=O)N[C@@H](CC(C)C)C(=O)N[C@@H](CCC(N)=O)C(=O)N[C@@H](CC(=O)O)C(=O)N[C@H](C(=O)N[C@@H](Cc1cnc[nH]1)C(=O)N[C@@H](CC(N)=O)C(=O)N[C@@H](Cc1ccccc1)C(=O)N[C@H](C(=O)N[C@@H](C)C(=O)N[C@@H](CC(C)C)C(=O)NCC(=O)O)C(C)C)C(C)C)C(C)C	-	.	.	.	.	.
SMILES	VDR inh	PI5P4Ka inh	PLK1 PBD block	TCR activator	FEN1 inh	WRN inhibitor
CCOc1ccc(Cl)cc1CNc1nnnn1C	-	-	-	-	-	-
COc1ccc(-c2cn3cccnc3n2)cc1NC(=O)c1c(F)cccc1F	-	.	.	.	-	.
COC1=C(Nc2ccc(O)cc2)C(=O)c2ccccc2C1=O	25.1µM	-	-	-	-	-
CCCCn1cnc2c1c(=O)[nH]c(=O)n2CCCC	-	-	12µM	-	-	-
O=C(C1CC1)N(CCN(Cc1ccccc1)C(=O)C1CC1)Cc1ccccc1	-	-	27µM	-	-	-
CCOC(=O)C1CCN(Cc2cc(=O)oc3cc(C)c(Cl)cc23)CC1	?	-	27µM	-	-	-
COC(=O)C1=C(C)N(CCCC(=O)O)C(=O)NC1c1cccc(Cl)c1Cl (configuration not stated)	-	-97.8	-	-	-	-
CCC(=O)N1c2ccccc2CC1C(=O)NCc1ccccc1C (configuration not stated)	-	.	.	.	-	.
CCOc1cc(CNc2ccc3cn[nH]c3c2)ccc1OC	-	-	-	-	35µM	-
CCOC(=O)C1CCCN(C(=O)Cc2ccc(C)cc2)C1 (configuration not stated)	-	-	26.7µM	-	-	-
Cc1oc(-c2cccc(Cl)c2)nc1CN(C)C1CCOC1 (configuration not stated)	-	-	-	-	-	?
Cc1cc(C)cc(C(=O)NN2CCN(C)CC2)c1	?	?	12µM	-	-	-
COc1ccccc1Cn1[nH]nnc1=S	-	?	24µM	-	-	-
Nn1c(SCC(=O)Nc2ccc3c(c2)OCCO3)nnc(CCC(=O)O)c1=O	?	?	3.4µM	-	-	-
COc1ccc(NC(=O)O/N=C2/CCCc3ccc(OC)cc32)cc1	45µM	-	15µM	-	-	-
C=CCNS(=O)(=O)c1cccc2cc(C(=O)O)c(O)cc12	-	-57	-	.	-	-
CS(=O)(=O)N1CCN(c2nc(-c3cccs3)nc3ccccc23)CC1	-	.	.	.	-	.
O=C(c1ccc2c(c1)N(Cc1ccccc1)C(=O)c1ccccc1S2=O)N1CCC(Cc2ccccc2)CC1 (configuration not stated)	-	.	.	.	-	.
COc1ccc(-c2c3c([nH]c(=S)c2C#N)CCC3)cc1	?	-70	7.5µM	-	-	-
Cc1cccc(NC(=O)c2ccccc2[N+](=O)[O-])n1	-	-	-	-	-	-
COc1ccc(C2=C(C)C(=O)N(Cc3ccc(C(=O)Nc4cc(C)ccc4C)cc3)S2(=O)=O)cc1	-	.	.	.	-	.
Clc1cccc(-c2ccc(/C=N/n3cnnc3)o2)c1	-	.	-	-	-	-
O=C1/C(=C\c2cc(Br)cc(Br)c2O)SC(=S)N1Cc1ccccc1	50µM	?	9.5µM	-	?	40µM
